SKKanGAS inh – S. pyogenes SKKanGAS growth inhibitors in kanamycin, primary screen, streptokinase expression inhibitor project, SKKanGAS strain, BacTiter-Glo luminescence | hit rate 1.3% among 300,000 | AID 1662, 2009 | inhibition, % at 7.5 µM | 6 h;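 active = mean replicate score, as percent of positive control median, at least 50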;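 also: strain carries kanamycin resistance gene driven by streptokinase promoter and grows in 40 µg/ml kanamycin; loss of luminescence reflects streptokinase promoter inhibition or plain growth inhibition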
NALP3 yeast inh – NALP3 inflammasome inhibitors in reconstituted yeast, primary screen, luminescence, uHTS. Yeast reconstituted NLRP3/ASC/caspase-1, beta-gal luminescence, 24 h. inhibition, % at 10 µM. hit rate 0.39% among 330,000. AID 2825, 2010;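 active = inhibition of 50% or more; inactive = inhibition below 50%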
TIM10 inh – growth inhibitors of isogenic TIM10 control yeast, primary screen, counter-screen for tim10-1 yeast inhibitor project, luminescence, uHTS; S. cerevisiae TIM10 strain growth, BacTiter-Glo luminescence, 24 h; inhibition, % at 10 µM; hit rate 1.4% among 330,000; AID 463195, 2010;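 active = inhibition of 40% or more at the single tested concentration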;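 also: wild-type TIM10 isogenic control strain grown at permissive 25 °C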
tim10-1 inh – growth inhibitors of tim10-1 mutant yeast, primary screen, luminescence, uHTS; hit rate 2.2% among 330,000; AID 463190, 2010; inhibition, % at 20 µM; S. cerevisiae tim10-1 ts strain growth, BacTiter-Glo, 24 h;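 active = inhibition of at least 40%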;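 also: mutant grown at 25 °C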
tim23-1 inh – growth inhibitors of tim23-1 mutant yeast, primary screen, luminescence, uHTS; S. cerevisiae tim23-1 growth, BacTiter-Glo luminescence, 24 h; inhibition, % at 20 µM; hit rate 1.3% among 330,000;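 active = growth inhibition of the mutant yeast at or above 50%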;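 also: temperature-sensitive mutant grown at 25 °C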
tim10-1 conf – growth inhibitors of tim10-1 mutant yeast, confirmation, single concentration, luminescence, S. cerevisiae; shares compounds with tim10-1 inh; S. cerevisiae tim10-1 ts strain growth, BacTiter-Glo, 24 h; inhibition, % at 20 µM; hit rate 56% among 7,400; AID 463213, 2010;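 active = inhibition of yeast growth at or above a set limit in either of two repeat tests at 20 µM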;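 also: tim10-1 mutant grown at permissive 25 °C to find synthetic lethal compounds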
Large screens that a line does not name were inactive (follow-up assays come after a bar, where shown). In the library only some 4.6% were active in any assay of this set; here they are far more common.

CN1CCN(c2ccc(NC(=S)NC(=O)c3cccc4c(Br)cccc34)cc2)CC1	tim10-1 inh 47 | tim10-1 conf inactive
COc1cc2c(cc1OC)CN(C(=O)c1ccc(Cl)c(S(=O)(=O)N3CCCC3)c1)CC2	none (no result: SKKanGAS inh)
O=C(NNC(=S)Nc1cccc(C(F)(F)F)c1)c1ccc(Cl)cc1Cl	SKKanGAS inh 66.9, tim10-1 inh 51.6 | tim10-1 conf 46.4
Cc1cc(C)n(-c2nnc(NC34CC5CC(CC(C5)C3)C4)nn2)n1	tim10-1 inh 57 | tim10-1 conf 42
CCOC(=O)c1c(C)[nH]c(C(=O)OCc2csc(CC(=O)Nc3ccccc3C)n2)c1C	none
CC(=NC1CCCCC1)C1=C(O)c2ccccc2C1=O	tim10-1 inh 41 | tim10-1 conf inactive
COc1cccc2sc3ccc(C#CC4(O)CCCCC4)cc3c(=O)c12	tim10-1 inh 41 | tim10-1 conf inactive
NC(=O)c1ccc(NC(=O)CN2CCN(Cc3ccccc3)CC2)cc1	none
Cc1ccccc1CNC(=O)C1CCC(=O)N(C2CCCCCC2)C1 (configuration not stated)	none
COc1cccc(C(C(=O)NC2CCCC2)N(CC2CCCO2)C(=O)Cc2cccs2)c1 (configuration not stated)	tim10-1 inh 45 | tim10-1 conf inactive
CCCCCCCCCS(=O)(=O)N/N=C/c1cccc([N+](=O)[O-])c1	tim10-1 inh 42 | tim10-1 conf inactive
O=c1oc2ccccc2nc1/C=C(\O)c1ccccc1	none
COc1cccc(CNC(=O)c2ccc(NC(=O)C3=CSCCO3)cc2)c1	tim10-1 inh 44.6 | tim10-1 conf inactive
Cc1ccc(C)c(CNS(=O)(=O)c2c(C)[nH]c(C)c2C(=O)N2CCCCC2)c1	none
CC(Nc1nc(-c2ccccc2F)nc2ccccc12)c1ccccc1 (configuration not stated)	none
CCc1nc2cc(Cl)c(Cl)cc2[nH]1	tim10-1 inh 41 | tim10-1 conf 37
Cc1cccc(NC(=O)CC2SC(=O)N(c3ccccc3)C2=O)c1 (configuration not stated)	tim10-1 inh 43 | tim10-1 conf 37
COc1ccc(C(C)NC(=S)NC2CCCC2)cc1OC (configuration not stated)	none
NS(=O)(=O)c1ccc(NCc2ccccc2OCc2ccc(F)cc2)cc1	tim10-1 inh 44 | tim10-1 conf inactive
Cc1ccc(Nc2nc(N)nc(CN3CCc4ccccc4C3)n2)cc1	none
N#Cc1sc(NCc2ccccc2)nc1Cl	tim10-1 inh 41 | tim10-1 conf inactive
CN(CCc1ccccn1)C(=O)Nc1ccc(Cl)cc1	none
CCCCOc1ccc(C(=O)NCC2(c3ccccc3)CCOCC2)cc1	none
CC(NC(=S)Nc1ccc(Cl)cc1Cl)C(c1cccs1)N1CCCC1 (configuration not stated)	tim10-1 inh 41 | tim10-1 conf inactive
O=C(CN1C(=O)C(=O)N(Cc2ccco2)C1=O)c1c[nH]c2ccccc12	none
Cc1cccc2sc(N(CCCN(C)C)C(=O)c3ccc(C(=O)c4ccccc4)cc3)nc12	tim10-1 inh 43 | tim10-1 conf inactive
CCOC(=O)c1sc(Nc2nc3c(OC)cccc3s2)nc1C	none
CC(Sc1nnc(NC2CCCCC2)s1)C(=O)Nc1ccc2c(c1)C(=O)c1ccccc1C2=O (configuration not stated)	tim10-1 inh 41.9 | tim10-1 conf inactive
CN(C(=O)c1nn(C)c2c1CSc1ccccc1-2)c1ccc(F)cc1	none
CC(=O)N1CCN(C(=O)c2cccc(NS(=O)(=O)c3ccc(Br)cc3)c2)CC1	none
Cc1ccc(Sc2ncnc3onc(C)c23)cc1	tim10-1 inh 41 | tim10-1 conf inactive
Cc1cccc(NC(=O)CNC(=O)c2cccc(-n3cccc3)c2)c1C	none
O=C(O)C(NS(=O)(=O)c1ccc(F)cc1)c1ccccc1 (configuration not stated)	none
Cc1ccc(COc2ccsc2-c2n[nH]c(=S)n2C)cc1	none
Cc1cc2c(n1-c1ccc(Br)cc1)CC(C)(C)CC2=O	tim10-1 inh 49 | tim10-1 conf 33
C=C(C)C1CC=C(C)/C(=N/NC(=S)Nc2ccccc2)C1 (configuration not stated)	tim10-1 inh 41 | tim10-1 conf inactive
Cc1nn(-c2ccccc2)c(Cl)c1/C=N/O	none

Screening results: PubChem BioAssay, several laboratories
